# Data taken from PubChem BioAssay (NCI).
# This is part of a sample that, as a whole, favours compounds with a hit. Of some 83,000 tested, about 20% had one in any assay.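 Single-concentration screen, 48 h exposure, 96-well plates. Endpoint: percent growth. Below 10 = active.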 The source made the active and inactive calls.
# Test system: MDA-MB-468 breast
# Assay: NCI-60 one-dose screen, 48 h (100 = growth as untreated, 0 = no growth, -100 = all killed)
# Settings: 10 µM unless noted
row,Structure (SMILES),growth
1,COC(=O)[C@]12CC[C@@H](C)[C@H](C)[C@@H]1C1=CC[C@@H]3[C@@]4(C)CC(=O)[C@H](O)[C@@]5(C)COC(=C45)C[C@@]3(C)[C@]1(C)CC2,-83.9% (active)
2,COc1ccc(-c2cc(-c3ccc(Cl)cc3)nc(NCCCCNc3ccnc4cc(Cl)ccc34)n2)cc1,75.1% (inactive)
3,OCCNc1nc(NCCO)nc(Nc2ccc(C3=NN(c4cc(Cl)cc(Cl)c4)C(c4ccc(C(F)(F)F)cc4)C3)cc2)n1 (stereo unspecified),39.7% (inactive)
4,CCC(C)Nc1ccc(N)cc1 (stereo unspecified),-30.9% (active)
5,O=C1NC(=Nc2ccc(S(=O)(=O)Nc3nccs3)cc2)S/C1=C\c1coc2ccccc2c1=O,99.9% (inactive)
6,[2H]C1([2H])CCN(C(=O)C2CC2)c2cc(NS(=O)(=O)c3ccc(-c4cccc(C(N)=O)c4)cc3)ccc21,-5.25% (active)
7,CC1(C)N=C(N)N=C(N)N1c1cccc(CN)c1,84.8% (inactive)
8,CN1CCN(C2=Nc3ccccc3Oc3ccc(Cl)cc32)CC1,100% (inactive)
9,COc1cccc(-c2cc(C(=O)Nc3ccc(/C=C/c4ccc(OC5CCN(C)CC5)cc4)cc3)ccc2OC)c1,-36.4% (active)
10,COc1cc2c(cc1O)CCc1cc(O)cc(OC)c1-2,98% (inactive)
11,O=C(C[N+](=O)[O-])c1ccc(Cl)cc1,112% (inactive)
